The source of these data is PubChem BioAssay (NCI).

Some test systems named below: T-47D breast; BT-549 breast; MDA-MB-435 melanoma; SW-620 colon; MCF7 breast; HCT-116 colon; HCC-2998 colon; KM12 colon.
Assay in all cases: NCI-60 one-dose screen, 48 h (100 = growth as untreated, 0 = no growth, -100 = all killed)
Common to all, as to details: 10 µM unless noted

The structures appear in SMILES notation. The panel holds about 83,000 compounds, 20% with a hit somewhere; the sample as a whole holds those more often.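 Results are percent growth after 48 hours of single-concentration exposure. 100 means growth as in untreated cells, lower positive values show inhibition; negative values down to -100 show cell death.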 A number with no mark means an inactive call. Active and inactive are the calls of the source. Rule for the calls: active = growth percent below 10; inactive = the rest.

For `CCOC(=O)c1cc(C(=O)c2cc(OC)cc(OC)c2)n2ncccc12`, the growth was 32.9% in the test with T-47D breast; 18.4% in the test with BT-549 breast; 1.18% (active) in the test on MDA-MB-435 melanoma; 18.4% in the test with SW-620 colon; 24.8% in the test on MCF7 breast; 13.5% with HCT-116 colon. Further, the growth in the test on HCC-2998 colon was 66.7%; with KM12 colon, 27.8%.
Take `O=C(O)/C=C/c1cn(-c2ccccc2)nc1-c1ccc(F)cc1`: the growth was 93.9% in the test with T-47D breast; 90.7% in the test on BT-549 breast; 105% in the test on MDA-MB-435 melanoma; 89.8% in the test with SW-620 colon; 84% with MCF7 breast; 82.5% with HCT-116 colon. Moreover, the growth is 103% in the test on HCC-2998 colon and 90.4% with KM12 colon.
With `CCCN1C(=O)N(CCC)C2C1NC(=S)N2/N=C/C=C/c1ccccc1OC` (stereo not drawn), the growth in the test with T-47D breast is 40.3%; in the test on BT-549 breast, 56%; with MDA-MB-435 melanoma it was -56.1% (active); in the test on SW-620 colon it was 22%; with MCF7 breast, 17.4%; in the test with HCT-116 colon, 18.3%. The growth in the test with HCC-2998 colon is 20.3%; in the test on KM12 colon it was 21.1%.
With `CN1CCN(CCCNC(=O)c2c3c(n4ccccc24)C(=O)c2ncccc2C3=O)CC1`, the growth with T-47D breast is -4.38% (active); in the test on BT-549 breast it was 54.8%; in the test on MDA-MB-435 melanoma, -81.1% (active); in the test with SW-620 colon, -5.63% (active); in the test on MCF7 breast, -43.8% (active); in the test on HCT-116 colon, -16.4% (active). Moreover, the growth with HCC-2998 colon was -32.2% (active); with KM12 colon, 11.3%.
`C=CCNc1nc(O)c(/C=C2\C=Nc3ncccc32)s1`: the growth with T-47D breast is -8.68% (active); in the test with BT-549 breast it was -29.5% (active); in the test on MDA-MB-435 melanoma, 21.1%; with SW-620 colon it was 7.39% (active); with MCF7 breast, 3.5% (active); with HCT-116 colon, 6.31% (active). Moreover, the growth with HCC-2998 colon was 44.6%; in the test on KM12 colon it was 7.86% (active).
With `C#CCOc1cc(/C=N/Nc2nc(-c3ccc(OC)cc3)cs2)ccc1O`, the growth was 61.2% with T-47D breast; 84.5% in the test with BT-549 breast; 94.7% in the test with MDA-MB-435 melanoma; 94.8% in the test with SW-620 colon; 68.9% in the test with MCF7 breast; 76.5% in the test with HCT-116 colon. Besides, the figures for the growth in the test with HCC-2998 colon and with KM12 colon were 92.4% and 88.6%, respectively.
Turning to `Cc1[nH]c(C(=O)Nc2ccc(C(N)=O)cc2OC(C)C)c(Cl)c1Cl`, the growth with T-47D breast was 74.9%; with BT-549 breast, 95.4%; in the test on MDA-MB-435 melanoma, 105%; in the test on SW-620 colon it was 105%; in the test on MCF7 breast, 88.7%; in the test with HCT-116 colon it was 98.3%. Also, the figures for the growth in the test on HCC-2998 colon and in the test with KM12 colon were 110% and 98.5%, respectively.
For the compound `O=C(/C=C/c1ccco1)Nc1ncc(Cc2ccc(F)cc2)s1`, the growth in the test on T-47D breast is 49.3%; with BT-549 breast, 24.2%; in the test on MDA-MB-435 melanoma it was -17.6% (active); in the test on SW-620 colon, 25.4%; with MCF7 breast it was 15.8%; in the test on HCT-116 colon it was 19.5%. Besides, the growth was 7.46% (active) in the test with HCC-2998 colon and 16.1% in the test with KM12 colon.
Turning to `CC(=O)c1c(/C=C/c2ccc(C)cc2)c2ccccc2[nH]c1=O`, the growth was 85.7% in the test with T-47D breast; 95.1% with BT-549 breast; 96.1% with MDA-MB-435 melanoma; 95.1% with SW-620 colon; 88.7% in the test with MCF7 breast; 91.7% with HCT-116 colon. The growth was 96.5% with HCC-2998 colon and 100% in the test on KM12 colon.
As to `O=C(/C=C/c1ccco1)c1ccc(Nc2ccnc3cc(Cl)ccc23)cc1`, the growth in the test with T-47D breast is 83.7%; with BT-549 breast, 88.5%; with MDA-MB-435 melanoma, 92.5%; in the test with SW-620 colon, 86.3%; in the test on MCF7 breast, 56.1%; in the test with HCT-116 colon, 33.7%. For the same compound, the growth in the test with HCC-2998 colon was 60.7%; in the test with KM12 colon it was 80.2%.
`COC(=O)c1nc(-c2ccccc2)oc1S(=O)(=O)NCC(c1ccc(Cl)cc1)N1CCCCC1` (stereo not drawn): the growth with T-47D breast was 52.1%; in the test on BT-549 breast it was 55.8%; in the test on MDA-MB-435 melanoma, 72.1%; in the test on SW-620 colon it was 36.2%; in the test on MCF7 breast, 34.7%; in the test on HCT-116 colon it was 78%. Moreover, the results for the growth in the test on HCC-2998 colon and in the test with KM12 colon were 117% and 80.6%, respectively.
For `Cc1oc2ccc(O)c(CN3CCCCCC3)c2c1C(=O)Nc1ccc(C(F)(F)F)cc1`, the growth is 74% with T-47D breast; 78.5% in the test with BT-549 breast; 58.2% with MDA-MB-435 melanoma; 67.4% with SW-620 colon; 48.1% in the test with MCF7 breast; 32.7% in the test on HCT-116 colon. In addition, the growth in the test on HCC-2998 colon was 11.2%; in the test on KM12 colon it was 65.5%.
On to `COc1cccc(/C=C2\CCc3ccccc3C2=O)c1`, for which the growth in the test on T-47D breast is 75.3%; in the test with BT-549 breast, 86.4%; with MDA-MB-435 melanoma it was 58.2%; with SW-620 colon it was 52.1%; with MCF7 breast it was 27.5%; in the test with HCT-116 colon it was 53.4%. Also, the growth is 94.7% in the test with HCC-2998 colon and 64% with KM12 colon.
As for `N#CSCc1cc(Cl)c(CSC#N)cc1Cl`, the growth is 90% in the test on T-47D breast; 39.7% with BT-549 breast; 34.9% in the test with MDA-MB-435 melanoma; 20.6% in the test on SW-620 colon; 24.5% in the test with MCF7 breast; 34.7% in the test with HCT-116 colon. The growth is 97% with HCC-2998 colon and 85.5% with KM12 colon.
In the case of `Cc1ccccc1NC(=O)c1sc2nc3c(cc2c1N)CCCC3`, the growth was 29.6% with T-47D breast; 63.5% in the test on BT-549 breast; -18.4% (active) with MDA-MB-435 melanoma; 19.2% in the test on SW-620 colon; 13.3% with MCF7 breast; 29% with HCT-116 colon. In addition, the values for the growth in the test on HCC-2998 colon and with KM12 colon were 64.8% and 25.2%, respectively.
As for `O=C1NCCS(=O)(=O)/C1=C\C=C\c1cccc(C(F)(F)F)c1`, the growth was 22.6% in the test on T-47D breast; 20.2% in the test with BT-549 breast; 18.2% in the test on MDA-MB-435 melanoma; 28.3% with SW-620 colon; 18.2% in the test with MCF7 breast; -41.8% (active) with HCT-116 colon. For the same compound, the growth was 19.6% with HCC-2998 colon and 43.9% in the test with KM12 colon.
